Among the data in PubChem BioAssay AID720648 (The Scripps Research Institute Molecular Screening Center, 2013) are inhibition values, retold here.

Out of some 370,000 compounds screened, about 3,100 (0.84%) were called active.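 How the source made its calls: active means inhibition above the mean of compounds lying between control limits plus 3 SD, set per campaign (cut at about 8.5% in these data); inactive means the rest.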 Only a selection was taken, and actives are over-represented in it overall.

Chain of Disintegrin and metalloproteinase domain-containing protein 17 (Homo sapiens) (P78536 215-824 limits assumed): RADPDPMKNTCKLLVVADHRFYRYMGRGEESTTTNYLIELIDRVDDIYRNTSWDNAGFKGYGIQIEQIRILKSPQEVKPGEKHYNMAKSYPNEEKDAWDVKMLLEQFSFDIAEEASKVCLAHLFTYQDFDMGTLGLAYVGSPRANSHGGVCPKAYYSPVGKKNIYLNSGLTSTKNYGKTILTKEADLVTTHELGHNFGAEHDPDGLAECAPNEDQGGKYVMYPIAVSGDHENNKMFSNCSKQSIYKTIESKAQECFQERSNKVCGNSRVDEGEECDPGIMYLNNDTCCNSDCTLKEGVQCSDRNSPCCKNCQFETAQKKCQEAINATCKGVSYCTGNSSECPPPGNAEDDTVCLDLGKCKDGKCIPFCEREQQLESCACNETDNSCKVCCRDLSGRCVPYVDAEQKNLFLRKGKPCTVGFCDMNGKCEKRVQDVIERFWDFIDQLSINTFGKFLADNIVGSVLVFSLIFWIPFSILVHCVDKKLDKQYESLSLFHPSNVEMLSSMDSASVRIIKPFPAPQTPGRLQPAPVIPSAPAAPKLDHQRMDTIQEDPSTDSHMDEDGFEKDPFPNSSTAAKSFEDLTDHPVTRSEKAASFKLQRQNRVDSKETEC

The assay concerns the target Disintegrin and metalloproteinase domain-containing protein 17 (Homo sapiens) (UniProt P78536). The experiment in a line: inhibition of ADAM17 peptide cleavage – biochemical, QFRET, primary screen (AID 720648).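 Further: 0% = DMSO-only wells as the low control.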 The settings on record: recombinant ADAM17, EDANS/DABCYL FRET peptide cleavage; at 6.95 µM; active compounds read high.
As for `CNC(=O)Nc1ccc(C(O)(C(=O)OC)C(F)(F)F)cc1` (stereo not given), the inhibition is -0.16% (inactive).

As to `CCN1CCN(c2ccc([N+](=O)[O-])cc2C#N)CC1`, the inhibition was -2.11% (inactive).

As to `CCOC(=O)CC(SP1(=S)OCC2(CCCCO2)C(C2CCCCO2)O1)C(=O)OCC` (stereo not given), the inhibition is 12.4% (active).

As to `COC(=O)C1=C(c2cccc(OCc3ccccc3)c2)C[C@@H]2CC[C@H]1N2C(=O)NCc1ccc(Br)cc1`, the inhibition is 7.72% (inactive).

`CCOP(=O)(OCC)C(NC(=O)NC)C(N)=O` (stereo not given): the inhibition was -4.24% (inactive).

`Cc1nc2ccccc2c(=O)n1-c1ccc(Cl)cc1Cl`: the inhibition was 0.07% (inactive).

As for `Cn1cc(C(=O)OCC(=O)N2CCCC2)c2ccccc21`, the inhibition was 1.16% (inactive).

For `CO[C@H]([C@H](C)/C=C/N(C)C=O)[C@@H](C)C(=O)CC[C@H](C)[C@H](O)[C@H](C)[C@H]1OC(=O)/C=C/C(C)=C/[C@H](O)[C@H](OC)C[C@@H]2C=CC[C@@H](C[C@H](OC)[C@@]3(CO3)[C@@H](OC)C[C@@H](OC)[C@@H]1C)O2`, the inhibition is -1.19% (inactive).

For the compound `COC(=O)C1=C(c2ccc(F)cc2OCc2ccccc2)C[C@@H]2CC[C@H]1N2C(=O)NCc1ccc(Cl)cc1`, the inhibition was 3.55% (inactive).

For the compound `CN(C)C(=O)Oc1ccc2c(c1)O/C(=C\c1ccccc1)C2=O`, the inhibition is -16.6% (inactive).

For the compound `COC(=O)C1=C(c2ccc(-c3ccccc3)c(F)c2)C[C@@H]2CC[C@H]1N2C(=O)NCc1ccc(F)cc1`, the inhibition was 16.6% (active).

As to `O=C1NC(=O)C(C/C=C/c2ccccc2)C(=O)N1`, the inhibition is -2.76% (inactive).

In the case of `O=C1C2(Cl)C3(Cl)C4(Cl)C(Cl)(Cl)C5(Cl)C3(Cl)C1(Cl)C5(Cl)C24Cl` (stereo not given), the inhibition was 11.4% (active).

As for `CC(=O)NCC1=C(c2ccc3ccccc3c2)C[C@@H]2CC[C@H]1N2Cc1ccco1`, the inhibition was 1.8% (inactive).

With `Cc1ccc(C(C)C)c(OCC(=O)N2CCN(CC(=O)N3CCOCC3)CC2)c1`, the inhibition is 1.57% (inactive).
